Sampled rows, rich in hits. Any-hit rate of the full collection: about 1.7%.
Mtb hypoxia inh: PubChem AID 1159583; M. tuberculosis hypoxia-regulated fluorescent reporter, fluorescence; fluorescence inhibition, % (no concentration beside the values); 300,000 tested, 0.1% active; in the data active means fluorescence inhibition mostly above about 23%, no sharp cut-off; inactive means mostly below about 17%
PfHsp40 rescue: rescue of yeast from PfHsp40 toxicity, primary screen, S. cerevisiae, ATP luminescence | 340,000 tested, 0.68% active | growth rescue, % at 12.5 µM | S. cerevisiae expressing PfHsp40, growth rescue; in the data active means growth rescue above about 28%, passing the limit was not always enough;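 further: yeast W303a lacking pdr1 and pdr3 grown in galactose medium; growth measured after three days at 30 °C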
CCHF vOTU inh-1: CCHFV vOTU protease inhibitors, primary screen, biochemical, Pep-AMC substrate, fluorescence; Crimean-Congo hemorrhagic fever virus L polyprotein viral ovarian tumor (vOTU) protease …; inhibition, % at 11.5 µM; 370,000 tested, 0.55% active; AID 651958, 2012; further: 0% = vehicle wells with enzyme and 100% = no enzyme wells
Mtb bLac sens: beta-lactam sensitization of Mtb H37Rv, H37Rv; inhibition, % at 25 µM; 330,000 tested, 0.27% active; M. tuberculosis H37Rv growth with meropenem, percent inhibition; call rule not given here;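 further: growth measured after seven days incubation then overnight dye step; 0% = bacteria only wells and 100% = bacteria with antibiotic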
RecA splice inh: Mtb RecA intein splicing inhibitors, primary screen, biochemical, fluorescence, HTS. cell-free RecA intein splicing. inhibition, % (concentration not given with the values). 290,000 tested, 0.75% active. AID 2221, 2009; in the data active means inhibition above about 30%;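 further: 0% = vehicle wells and 100% = reference inhibitor control wells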
CCHF vOTU inh-2: CCHFV vOTU protease inhibitors, confirmation, biochemical, Pep-AMC substrate, fluorescence | AID 686976, 2013 | Recombinant CCHFV vOTU | shares compounds with CCHF vOTU inh-1 | inhibition, % at 11.5 µM | 1,900 tested, 17% active
Active calls of the source: *; ? = inconclusive; / = no result shown. Unless noted, no stated cut-off is given here; in the data, active means inhibition above about 30%; inactive means the rest.

SMILES	Mtb hypoxia inh	PfHsp40 rescue	CCHF vOTU inh-1	Mtb bLac sens	RecA splice inh	CCHF vOTU inh-2
CC(=O)NCC(=O)OC(C)C(=O)Nc1ccc(C(C)=O)cc1 (stereo unspecified)	1	1	38*	5	-2	-20
CCc1ccc(C=NNC(=O)C(=O)NCCCN2CCOCC2)cc1	4	/	/	/	/	/
O=S1(=O)N=C(N(CCO)/N=C/c2ccncc2)c2ccccc21	/	0	30*	-1	/	-8
COc1cc(SC)ccc1C(=O)Nc1ccc(C)cc1C	8	-1	3	/	3	/
CCCCN(C)C(=O)c1ccc(Nc2nc(C(N)Cc3ccc(C(F)(F)F)cc3)cs2)nc1 (stereo unspecified)	/	/	32*	/	/	-9
COc1nccnc1NS(=O)(=O)c1ccc(NC(=S)NC(=O)/C=C/c2ccc(F)cc2)cc1	5	0	38*	-4	1	-14
CC1CC2C(C(O)C[C@@]3(C)C2CC[C@]3(O)C(=O)CO)[C@@]2(C)C=CC(=O)C=C12 (stereo partly specified)	3	/	/	/	/	/
O=S(=O)(Nc1cc(Sc2ncn[nH]2)c(O)c2ccccc12)c1ccccc1	-7	24	105*	/	/	97*
Cc1ccc(NC(=O)CNC(=O)N2CC(=O)Nc3ccccc32)cc1F	-1	1	-1	-12	0	/
CCCCC(=Nc1ccc(N)cc1)C1=C(O)C(C(=O)OC)C(C)(C)CC1=O (stereo unspecified)	19	0	92*	42	-5	8
Cc1ccc(-c2ccc(C=N/N=C3/NC(=O)C(CC(=O)O)S3)o2)c([N+](=O)[O-])c1 (stereo unspecified)	17	/	/	/	/	/
O=C(O)c1[nH]c2ccccc2c1C(c1cc(Br)ccc1O)c1c(C(=O)O)[nH]c2ccccc12	14	18	35*	-1	/	12
O=C(O)c1ccccc1Nc1ccc([N+](=O)[O-])cc1C(=O)O	/	0	-8	-2	5	/
O=C(O)C1=CCC(c2ccc(Cl)c(Cl)c2)N(S(=O)(=O)c2ccc(F)cc2)C1c1cccc(F)c1 (stereo unspecified)	/	/	37*	/	/	-10
C[C@H]1CN([C@@H](C)CO)C(=O)c2cc(Br)cnc2O[C@H]1CN(C)C(=O)c1cccnc1	/	/	0	/	/	/
CC1(C(=O)Nc2cccc(OC(F)(F)F)c2)Cc2c(-c3cccc(C(F)(F)F)c3)ccnc2O1 (stereo unspecified)	/	/	40*	/	/	-4
CCCCC[C@@H](C)N1C[C@@H](COCc2ccccc2)Oc2cc(N3CC[C@@H](O)C3)ccc2S1(=O)=O	/	/	31*	/	/	-4
CCN=C1NC(c2ccc(F)cc2)C(C(=O)OC)=C(C)N1Cc1cccc(C(F)(F)F)c1 (stereo unspecified)	/	/	36*	/	/	-12
CCCCCCCCNS(=O)(=O)/C=C/c1ccccc1CNC(=O)OC(C)(C)C	/	/	36*	/	/	16
c1ccc(N(c2ccccc2)c2nc(N3CCCC3)nc(-n3ccnc3)n2)cc1	13	0	-9	96	0	/
Nc1ccc2c(c1)Cc1cc(N)c(Cl)cc1-2	/	0	31*	/	/	-9
CCc1nnc(N/N=C/c2ccc(N3CCC(C)CC3)c([N+](=O)[O-])c2)n1N	/	0	88*	99	27	-5
COc1ccc(CC(C)=NNC(=S)Nc2ccccc2F)cc1	4	/	/	/	/	/
CC1=C(C(=O)N(C)C)CC(CC(=O)NCc2cccc3ccccc23)C(=O)N1CCCN1CCCC1=O (stereo unspecified)	/	/	36*	/	/	-22
Cc1ccc(NC2=CC(=O)C(=O)c3ccccc32)c(C)c1	11	?	2	27	/	/
SMILES	Mtb hypoxia inh	PfHsp40 rescue	CCHF vOTU inh-1	Mtb bLac sens	RecA splice inh	CCHF vOTU inh-2
Cc1ccc(S(=O)(=O)Nc2ccc(Br)cc2C(NCC(=O)O)c2ccccc2)cc1 (stereo unspecified)	4	0	8	-9	10	/
N#Cc1c(-c2ccccc2)nc(SCC(=O)Nc2ccc(OC(F)(F)Cl)cc2)[nH]c1=O	7	1	31*	-9	19	16
CCCOc1ccccc1OCC(=O)Nc1cc(Cl)ccc1-n1cncn1	-4	-2	32*	-12	-1	-16
COc1cccc(Nc2nc(-c3ccccc3O)nc3ccccc23)c1	-5	1	-16	-4	-3	/
CN(C)c1cc(Cl)c2nonc2c1N	-13	3	71*	-11	6	3
CCCN(C(=O)Cc1nc(N)n[nH]1)C1(C(=O)Nc2c(C)cccc2C)CCCCC1	3	1	39*	1	-2	-24
Cc1cccc(C)c1-n1c(C)cc(/C=N\NC(=O)CC(=O)NC2CCCCC2)c1C	/	3	31*	-2	3	-4
O=[N+]([O-])c1ccc(N=Nc2ccc(O)cc2O)cc1	/	-1	-3	31	6	/
CCS(=O)(=O)c1ccc2oc(Nc3ccc(OC)cc3)nc2c1	-1	-2	6	-17	0	/
CCCCNC(=O)C1CC=CC2CCN(C3CC3)C(=O)C21 (stereo unspecified)	14	/	/	/	/	/
Cn1c(=O)c2c(ncn2CC(=O)OCC(=O)c2ccc(Br)cc2)n(C)c1=O	/	/	32*	/	/	-6
NC(=S)Nc1cccc2cccnc12	5	-1	-6	93	-1	/
Cc1nnc(N/N=C/c2ccc([N+](=O)[O-])cc2)n1N	/	0	122*	18	4	-6
CC(=NN1CCN(Cc2ccc(Cl)cc2)CC1)c1ccc(F)cc1	-1	/	/	/	/	/
CCC(=O)NC1=C(Cl)C(=O)C(NC(=O)CC)=C(Cl)C1=O	/	-2	97*	/	/	9
CCCCCCCN1CC=CC(c2ccc(OC)cc2)N(Cc2ccc(F)cc2)C(=O)C1Cc1ccccc1 (stereo unspecified)	7	/	/	/	/	/
CCCCCC(=O)Nc1cccc(C2=NOC3(C2)CC(C(N)=O)N(C(=O)c2ccc(OC)cc2)C3)c1 (stereo unspecified)	7	/	/	/	/	/
O=C(C=NO)NCCCN1CCOCC1	10	/	/	/	/	/
C#CCNC(=O)C[C@H]1C[C@@]2(C(=O)OC)C(=C[C@H](C(C)C)O[C@@H]2C2CC2)N(CCCCCCCC)C1=O	/	/	39*	/	/	14
O=C(COC(=O)C1CCN(c2ccc(C(F)(F)F)cn2)CC1)NCc1ccccc1	-5	1	35*	-3	/	-2
CC1=C(C(=O)OCC(C)C)C2(O)C(=O)c3ccccc3C2(O)N1 (stereo unspecified)	1	0	30*	7	20	-18
O=C(O)CC1SC(=NN=Cc2ccccc2)N(c2ccc(O)cc2)C1=O (stereo unspecified)	10	/	/	/	/	/
CC(O)C1CNC(=O)C(=O)N1CCCCC1CCCCC1 (stereo unspecified)	-7	/	/	/	/	/
CC1OC2CC(=O)OC2C2=C1C(=O)c1c(O)cccc1C2=O (stereo unspecified)	/	/	98*	/	/	91*
CCOC(=O)C1C2COc3ccc(Cl)cc3C2N2C(=O)CNC(=O)[C@@]12C (stereo partly specified)	20	/	/	/	/	/
CC(C)CC(NC(=O)OC(C)(C)C)C(=O)NC(CO)C(O)C1CC1C(=O)NC1CC1 (stereo unspecified)	-1	/	/	/	/	/

Screening data deposited in PubChem BioAssay by several laboratories.
